# FMDV inh: blocks foot and mouth disease virus; FMDV antiviral cell-based qHTS; Potency, µM (titrated, usually from 57.9 µM), without a hit: at the highest dose activity change, negative = inhibition, most hits filed as inhibitors; 410,000 compounds, 1.2% hits; calls by dose curve; tested in HEK293T cells; also: read-out not given here; potency is read from the fitted curve at half-maximal effect; nearly all actives have a fitted effect of over 45% in size
# Vaccinia Venus: inhibitors of vaccinia virus (Venus reporter); 330,000 compounds, 0.46% hits; AID 720580; Vaccinia virus Venus reporter expression, fluorescence; Potency, µM (doses to about 36.5 µM), without a hit: top-dose activity change, negative = inhibition, actives largely listed as inhibitors; calls by dose curve; tested in A549 cells; also: potency is read from the fitted curve at half-maximal effect; nearly all actives have a fitted effect of over 30% in size
# HCV inhibitor: inhibitors of hepatitis C virus infection | 340,000 compounds, 3.4% hits | Huh7.5.1 HCVcc-Cre infection, luciferase reporter, 44 h | Potency, µM (doses to about 41.8 µM), for the others: at the highest dose activity change, negative = inhibition, usual class: inhibitors; also: potency is read from the fitted curve at half-maximal effect
#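 After 44 h co-culture of compound, cells and HCVcc-Cre (~0.5 moi), substrate is added for 15 min at room temperature and luciferase measured over 15 sec. Cells were seeded at 1,000/well and pre-cultured 4 h.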
# Vaccinia mCherry: inhibitors of vaccinia virus infection (mCherry reporter signal). Vaccinia virus mCherry reporter infection, fluorescence. Potency, µM (series often up to 36.5 µM), for inactives: top-dose activity change, negative = inhibition, usual class: inhibitors. 310,000 compounds, 0.63% hits. AID 720579; calls by dose curve; tested in A549 cells; also: potency is read from the fitted curve at half-maximal effect; nearly all actives have a fitted effect of over 35% in size
# HCMV inh: inhibitors of human cytomegalovirus | HFF cells, HCMV-luciferase reporter, 72 h; active compounds read low | activity change, negative = inhibition, % at 57.5 µM | 410,000 compounds, 4.5% hits; in the data active = activity change below about -60%; inconclusive = no clear call, values can overlap the other calls; inactive = above about -39%
#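 Steps: HFFs plated, 16 h 37C; compounds added; HCMV-luciferase added to MOI 1 PFU/cell; 72 h 37C; OneGlo reagent, 5 min room temperature; luminescence read, normalized to controls.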
# Sm TGR inh: blocks Schistosoma mansoni thioredoxin glutathione reductase; Q962Y6; purified TGR, DTNB reduction, TNB absorbance 405 nm; Potency, µM (titrated, usually from 114 µM), for inactives: at the top dose activity change, negative = inhibition, hits mostly inhibitors; 360,000 compounds, 3% hits; also: potency is read from the fitted curve at half-maximal effect; nearly all actives have a fitted effect of over 60% in size
#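 First, TGR (20 nM dispensed) and NADPH were mixed with compound. Second, a 15 min room-temperature incubation followed. Third, further NADPH and then DTNB were added to start the reaction. Finally, TNB absorbance was monitored kinetically.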
# Starred values were filed as active, the others as inactive; i = inactive; ? = inconclusive; / = no result given; [ ] = dose if it differs, or a comment. The list is not random: actives were taken first. Their share in the collection is about 9.3%. Unless noted, calls follow the shape of the dose curve; as a rule, active = well fitted curve in the direction sought with a large enough effect; inconclusive = small, poorly fitted or top-dose-only effect, or another doubt; inactive = no such curve, though single readings can be large; an effect the other way counts as inactive or inconclusive. % is scaled to controls: 0 for no effect and ±100 for the full control effect.
SMILES,FMDV inh,Vaccinia Venus,HCV inhibitor,Vaccinia mCherry,HCMV inh,Sm TGR inh
O=C(Nc1ccccc1C(=O)Nc1nncs1)c1ccccc1,-29.2%,-21.7%,0.8%,-1.6%,3.2,-0.8%
CC(C)CC(=O)N1CCN(S(=O)(=O)c2ccc(C3CCCCC3)cc2)CC1,?,/,11.2µM*,/,-27.5,-1.3%
CCn1nc(C(=O)OCC(=O)N(CC(C)C)c2c(N)n(Cc3ccccc3)c(=O)[nH]c2=O)c2ccccc2c1=O,-13.3%,-17.5%,-13.7%,-12.4%,6.6,-5.8%
CCCc1nc2sc3c(c2c(=O)n1NC(=O)c1ccco1)CC(C)(C)OC3,-18.3%,-21.0%,23.1%,i,-20.8,11.2µM*
CC(=O)Nc1ccc(CNc2nc3cc(-c4ccsc4)sc3c(=O)n2C)cc1,0.0%,-16.9%,/,6.2%,-65.7*,/
Cc1cc(NC(=O)COC(=O)C2CC(=O)N(c3ccccc3Cl)C2)no1 (stereo unspecified),-9.9%,1.5%,-1.8%,-11.8%,-19.0,7.7%
O=C(COC(=O)C1CC2C=CC1C2)NCc1ccco1 (stereo unspecified),1.9%,5.5%,7.7%,/,0.3,50.1µM*
CN(Cc1cnn(-c2ccc(F)cc2)c1)Cc1nc(Cc2ccccc2)no1,-1.6%,2.4%,-7.7%,-6.5%,-24.4,16.7%
Cc1ccc(/C=C2\CCCC3=C2NC(=S)NC3c2ccc(C)cc2)cc1 (stereo unspecified),1.9%,-21.0%,-27.2%,-28.3%,?,?
CCOC(=O)Cc1csc(NC(=O)Cn2cnc3c2c(=O)n(C)c(=O)n3C)n1,?,1.0%,1.3%,-2.7%,15.0,-9.3%
O=C(CSc1oc(-c2ccccc2)nc1S(=O)(=O)c1ccc(Cl)cc1)NC1CCCCC1,-0.2%,0.9%,/,i,6.9,-11.5%
O=S1(=O)CC(N2CCCCC2)C1CN1CCCCC1 (stereo unspecified),-13.5%,-12.8%,/,i,-0.4,/
Oc1cccc(Nc2c3ccccc3nc3ccccc23)c1,?,10µM*,?,?,-100.1*,-29.7%
CCOC(=O)c1oc2ccc(S(=O)(=O)Nc3ccc4c(c3)n(C)c(=O)n4C)cc2c1C,/,0.0%,?,i,-64.9*,-14.8%
CC(=O)Nc1cccc(-c2csc(Nc3cc(C)ccn3)n2)c1,/,?,?,?,-23.5,-3.6%
O=C1C=C(c2ccccc2)C(=O)N1Nc1ccccc1,35.5µM*,-16.2%,?,-8.2%,30.3,14.1µM*
CCOc1ccc(CCNC(=O)c2ccc3c(c2)N(Cc2ccccc2F)C(=O)c2ccccc2S3=O)cc1OCC (stereo unspecified),-22.6%,-20.0%,/,-20.1%,-7.1,2.9%
CCc1sc(C(=O)Nc2cc(Cl)ccc2N2CCCCC2)cc1C,-6.9%,1.9%,?,-0.7%,-62.8*,2.3%
CN(C)c1c2ccccc2nc2c(F)c(F)c(F)c(F)c12,28.2µM*,/,?,/,/,-16.4%
CC(=O)OC(C#CCN1CCOCC1)c1ccccc1 (stereo unspecified),2.3%,/,9.8%,/,33.3,-16.5%
O=C(CSc1n[nH]c(-c2ccccn2)n1)Nc1ccc(F)cc1,11.8%,?,?,14.1µM*,?,0.6%
COc1ccccc1CCC(=O)Nc1ccc2c(c1)CN(CCCn1cccn1)CC2,?,/,-23.4%,/,-23.2,-10.4%
Cn1cc(CNCc2ccccc2OCC(O)CN2CCc3ccccc3C2)cn1 (stereo unspecified),6.2%,-21.0%,11.2µM*,-15.1%,-39.9,-23.2%
CCCN(CC(=O)Nc1ccccc1OC)C(=O)c1cc(-c2ccccc2)nn1-c1ccccc1,-20.9%,/,11.2µM*,/,11.3,-11.2%
Cc1ccc(C)c(S(=O)(=O)N2CCCC2CNC(=O)c2ccc([N+](=O)[O-])cc2)c1 (stereo unspecified),?,-7.7%,11.2µM*,-23.1%,-29.5,1.1%
SMILES,FMDV inh,Vaccinia Venus,HCV inhibitor,Vaccinia mCherry,HCMV inh,Sm TGR inh
Cc1c(N=Cc2c(O)n(CCc3ccc(F)cc3)c(=O)[nH]c2=O)c(=O)n(-c2ccccc2)n1C,/,-2.1%,10.9%,?,-70.9*,-3.8%
Cc1ccc(NC(=O)C2CCN(S(=O)(=O)c3ccccc3)CC2)cc1,?,-11.7%,1.7%,i,?,11.7%
CC(C)(C)CC(C)(C)c1ccc(O)c(CN2CCN(CCC#N)CC2)c1,?,/,1.5%,/,-17.4,1.0%
CC(/C=C/c1ccc(Cl)o1)=C\C(=O)O,-6.0%,5.5%,12.0%,16.3%,-0.9,8.91µM*
Cc1cccc(N=c2oc3cc(O)ccc3cc2C(N)=O)c1,3.6%,?,?,-21.9%,-61.2*,-1.8%
Cc1ccc(CNC(=O)CSc2ccc(-c3ccccn3)nn2)cc1,20.2%,?,-5.4%,7.08µM*,2.7,10.0%
COc1ccc(OCC(=O)Nc2ccc(S(=O)(=O)N(C)c3ccccc3)cc2)cc1,-8.4%,-4.7%,-0.8%,-23.6%,-15.5,7.0%
COc1ccc(NC(=O)CN(C)C(=O)/C=C/c2ccc(OCc3ccccc3)cc2)cc1,-7.7%,-8.2%,?,-13.0%,-19.2,0.3%
COc1ccc(Nc2c3c(nc4ccc(NC(=O)/C=C/c5cc(OC)c(OC)c(OC)c5)cc24)CCCC3)cc1OC,0.0%,-17.3%[7.34 µM],/,-10.3%[7.34 µM],-102.4*,-0.5%
CCN(C(=O)Cn1c(=O)oc2cc(S(=O)(=O)N3CCCC3)ccc21)c1ccc(OC)cc1,0.0%,-12.1%,-7.7%,?,-15.7,8.6%
CCCc1cc(=O)oc2c(CN3CCN(C)CC3)c(O)c(Cl)cc12,-4.9%,/,-2.4%,/,14.0,?
Cc1c(Cl)c(C(F)F)nn1CC(=O)NC1C(=O)N2C(C(=O)O)=C(CSc3nnnn3C)CSC12 (stereo unspecified),2.6%,/,6.8%,/,?,3.98µM*
Cc1nc(N2CCC(C)CC2)c2c(C)c(C(=O)Nc3ccc4c(c3)OCCO4)sc2n1,-21.8%,/,3.5%,/,0.0,1.0%
CCOC(=O)NC(N(O)c1cccc(Cl)c1)C(Cl)(Cl)Cl (stereo unspecified),-15.3%,-3.2%,9.5%,?,-9.7,28.2µM*
O=C(/C=C/c1cccs1)Nc1ccc(Br)cn1,41.0%,-29.3%,8.1%,-21.3%,-66.1*,-3.0%
CC[C@@]1(c2ccccc2)C(=O)N(C(=O)OC)N1C(=O)OC,0.0%,-23.6%,24.6%,-0.5%,14.7,2µM*
O=C(CNC(c1ccccc1)c1ccccc1)Nc1cc([N+](=O)[O-])ccc1Cl,?,-14.1%,-19.4%,-17.6%,-20.3,0.8%

# Source: PubChem (National Center for Advancing Translational Sciences (NCATS))
